Reference: publication PMC5913336, “True equilibrium measurement of transcription factor-DNA binding affinities using automated polarization microscopy”

Target: T1, Kni (Drosophila melanogaster, UniProt P10734 2-102)
T1 sequence: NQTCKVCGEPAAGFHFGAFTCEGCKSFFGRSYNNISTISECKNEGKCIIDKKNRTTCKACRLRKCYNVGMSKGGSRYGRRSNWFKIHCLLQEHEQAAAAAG
Assay: FP; 33 mM phosphate pH 7.0, 90 mM NaCl, 0.01% Tween 20, 0.1 mM DTT, 0.5% agarose; room temperature
Conditions: tags: N-GST (pGEX-6P-1, kept); dsDNA, one strand shown

Question: CAAAACTAGAGCACC was tested. Which binding signal did it give?
Answer: 2.3 Kd / Kd of best base at the position

Question: With CAAAACTGGAGCACT as the sequence, how does the binding signal read?
Answer: 1.5 Kd / Kd of best base at the position

Question: With CAAAACTAAAGCACT as the sequence, how does the binding signal read?
Answer: 8.43 Kd / Kd of best base at the position

Question: For CAAAACTAGAGCATT, which binding signal is on record?
Answer: 2.42 Kd / Kd of best base at the position

Question: For GAAAACTAGAGCACT, which binding signal is on record?
Answer: 1.36 Kd / Kd of best base at the position

Question: Which binding signal does the source give for CAAAACTAGTGCACT here?
Answer: 4.66 Kd / Kd of best base at the position

Question: CAAAATTAGAGCACT was tested. Which binding signal did it give?
Answer: 1.05 Kd / Kd of best base at the position

Question: How did the binding signal turn out when CCAAACTAGAGCACT was run?
Answer: 1.71 Kd / Kd of best base at the position

Question: How did the binding signal turn out when CAAAACTTGAGCACT was run?
Answer: 25.5 Kd / Kd of best base at the position

Question: For CAAAACTAGGGCACT, which binding signal is on record?
Answer: 2.34 Kd / Kd of best base at the position

Target: T2, Cad (Drosophila melanogaster, UniProt P09085 273-344)
T2 sequence: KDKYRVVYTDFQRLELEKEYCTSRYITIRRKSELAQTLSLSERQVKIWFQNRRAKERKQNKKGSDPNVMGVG
Assay: FP; 20 mM Tris-acetate pH 7.0, 50 "nM" NaCl as printed (probably mM), 0.01% Tween 20, 0.1 mM DTT; conventional titration
Conditions: tags: N-GST (pGEX-6P-1, kept); dsDNA, one strand shown

Question: Which binding signal does the source give for CACTCTTTATA here?
Answer: 7.2 Kd / Kd of best base at the position

Question: With CGCTTTTTATA as the sequence, how does the binding signal read?
Answer: 3.5 Kd / Kd of best base at the position

Question: How did the binding signal turn out when GACTTTTTATA was run?
Answer: 1.8 Kd / Kd of best base at the position

Question: CACTTTTTATT was tested. Which binding signal did it give?
Answer: 5.4 Kd / Kd of best base at the position

Question: CACTTTTAATA was tested. Which binding signal did it give?
Answer: 4.1 Kd / Kd of best base at the position

Question: How did the binding signal turn out when CACTTTTTAGA was run?
Answer: 16 Kd / Kd of best base at the position

Question: For CTCTTTTTATA, which binding signal is on record?
Answer: 4.6 Kd / Kd of best base at the position

Question: How did the binding signal turn out when CAATTTTTATA was run?
Answer: 2 Kd / Kd of best base at the position

Question: For CACTTTTTCTA, which binding signal is on record?
Answer: 287 Kd / Kd of best base at the position

Question: With CACTTTTTAAA as the sequence, how does the binding signal read?
Answer: 13.6 Kd / Kd of best base at the position

Question: For CACTTTTTGTA, which binding signal is on record?
Answer: 29 Kd / Kd of best base at the position

Question: Which binding signal does the source give for CACTTTTTATG here?
Answer: 2.2 Kd / Kd of best base at the position

Question: For AACTTTTTATA, which binding signal is on record?
Answer: 2.9 Kd / Kd of best base at the position

Question: With CACTGTTTATA as the sequence, how does the binding signal read?
Answer: 3.1 Kd / Kd of best base at the position

Question: For CACTTTGTATA, which binding signal is on record?
Answer: 27.9 Kd / Kd of best base at the position

Question: For CACATTTTATA, which binding signal is on record?
Answer: 2.5 Kd / Kd of best base at the position

Question: For CACTTTCTATA, which binding signal is on record?
Answer: 37.9 Kd / Kd of best base at the position

Question: CACTTTTGATA was tested. Which binding signal did it give?
Answer: 50.5 Kd / Kd of best base at the position

Question: With CACTTTTTACA as the sequence, how does the binding signal read?
Answer: 1.6 Kd / Kd of best base at the position

Question: Which binding signal does the source give for CATTTTTTATA here?
Answer: 6.67 Kd / Kd of best base at the position

Question: With CACTTATTATA as the sequence, how does the binding signal read?
Answer: 2.8 Kd / Kd of best base at the position

Question: CACTTCTTATA was tested. Which binding signal did it give?
Answer: 16.8 Kd / Kd of best base at the position

Question: For CCCTTTTTATA, which binding signal is on record?
Answer: 1 Kd / Kd of best base at the position

Question: Which binding signal does the source give for CACTTTATATA here?
Answer: 3 Kd / Kd of best base at the position

Question: With CACTTTTCATA as the sequence, how does the binding signal read?
Answer: 17.6 Kd / Kd of best base at the position

Question: With CACTTTTTATC as the sequence, how does the binding signal read?
Answer: 13.5 Kd / Kd of best base at the position

Question: Which binding signal does the source give for CACCTTTTATA here?
Answer: 1.7 Kd / Kd of best base at the position

Question: Which binding signal does the source give for CACTTGTTATA here?
Answer: 16.7 Kd / Kd of best base at the position

Question: Which binding signal does the source give for CACTATTTATA here?
Answer: 2.8 Kd / Kd of best base at the position

Question: How did the binding signal turn out when CACTTTTTTTA was run?
Answer: 181 Kd / Kd of best base at the position
